Screens: PubChem, Broad Institute
MITF act – increases MITF-driven TRPM1 promoter luciferase signal | SK-MEL-5 TRPM1-promoter luciferase, 24 h; % of positive control, neutral wells = 0 | activation, % at 12.5 µM | actives 0.75% (n = 300,000);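 active means mean activation of at least 80% with every replicate also reaching 80%; inconclusive means mean reaches 80% but some replicate falls short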;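 further: 0% = neutral control wells and 100% = parthenolide positive control wells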
C2C12 statin – protects C2C12 myotubes from simvastatin toxicity; rescue of ATP level, % at 7.49 µM; ATP luminescence, 48 h; scaled: DMSO 0, geranylgeraniol control 100; actives 0.78% (n = 330,000); AID 602340;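 active means mean ATP rescue above about 67%, or every replicate alone reaching that limit, limit read from the data, passing the limit was not always enough; inconclusive means no clear call, values can overlap the other calls; inactive means mean under the limit and some replicate under it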;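 further: myotubes were challenged with 10 µM simvastatin during compound exposure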
esBAF inh – SWI/SNF esBAF complex inhibition. mouse ES cells, Bmi1-luciferase knock-in reporter, 24 h; 100% = twice the neutral-well signal. reporter increase, % at 12.5 µM. actives 2% (n = 350,000). AID 602393; in the data active means activation above about 40%; inconclusive means no clear call, values can overlap the other calls;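 further: 0% = median of the plate's neutral control wells and 100% = double that signal; a rise in the Bmi1 reporter signal indicates esBAF inhibition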
Wnt bcat act – activators of Wnt/beta-catenin signaling | Wnt/beta-catenin reporter cell assay, activator, plate reader | activation, % at 9.35 µM | actives 1.2% (n = 300,000); in the data active means activation above about 30%, passing the limit was not always enough; inconclusive means no clear call, values can overlap the other calls;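 further: 0% = neutral control wells and 100% = positive control wells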
Rtt109 HAT inh – C. albicans Rtt109 histone acetyltransferase inhibition; Q5AAJ8; purified Rtt109/Vps75, ThioGlo CoA-SH fluorescence, 4 h; inhibition, % at 34.9 µM; actives 0.16% (n = 330,000); AID 540336;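 active means inhibition of at least 50% in every replicate; inconclusive means best replicate reaches 50% inhibition but some replicates fall short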
Target sequence (Q5AAJ8 whole entry, looked up): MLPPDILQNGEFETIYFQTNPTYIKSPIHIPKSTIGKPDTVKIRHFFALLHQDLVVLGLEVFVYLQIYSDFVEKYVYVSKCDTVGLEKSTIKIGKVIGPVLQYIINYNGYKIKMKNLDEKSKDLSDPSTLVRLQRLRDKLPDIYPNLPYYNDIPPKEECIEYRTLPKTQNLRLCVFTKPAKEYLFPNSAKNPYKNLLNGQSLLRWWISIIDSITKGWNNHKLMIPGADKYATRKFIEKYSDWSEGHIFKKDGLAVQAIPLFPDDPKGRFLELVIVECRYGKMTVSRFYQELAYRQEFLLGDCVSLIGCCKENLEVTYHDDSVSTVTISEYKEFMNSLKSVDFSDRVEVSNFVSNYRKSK
Active calls of the source: *; ? = inconclusive; / = not tested or not shown. Only some compounds are listed: those with a hit (about 3.1% of all), similar ones and a draw of the others.

SMILES | MITF act | C2C12 statin | esBAF inh | Wnt bcat act | Rtt109 HAT inh
CSc1ccccc1NC(=O)c1cc(-c2ccc3c(c2)OCO3)on1 | 66.2 | 1.5 | 47.7* | 11.3 | 1.7
O=C(CN1CCCc2ccccc21)NCc1ccc2c(c1)OCO2 | / | 1.1 | 20.0 | / | 64.0*
CCOc1ccc(-c2cc(C(=O)N/N=C(\C)c3cccnc3)c3ccccc3n2)cc1 | 88.0* | -17.8 | 19.7 | 19.8 | -7.2
CN1C(=O)c2cc(NC(=O)c3cccs3)ccc2OC[C@H]2O[C@H](CC(=O)NCC(F)(F)F)CC[C@H]21 | / | -17.7 | 7.7 | / | /
COc1ccccc1NC(=O)CSc1nnc(-c2ccc(C)cc2)o1 | / | -19.5 | -12.6 | 57.9* | 8.4
CO[C@H]1CN(C)C(=O)c2ccc(NC(=O)c3ccccc3F)cc2OC[C@@H](C)NC[C@@H]1C | / | 18.0 | -0.1 | / | /
CN(C)CCNC(=O)c1cccc2c(-c3ccc(F)c(F)c3)coc12 | / | -5.6 | -0.8 | -1.5 | /
C[C@H](CO)N1C[C@H](C)[C@H](CN(C)Cc2ccncc2)Oc2cc(C#C[C@@H](C)O)ccc2S1(=O)=O | / | 0.1 | -11.0 | / | /
O=C(Nc1ccc(F)cc1)N1C[C@H]2[C@@H](c3ccccc31)[C@H](CO)N2C(=O)Cc1ccccc1 | / | 8.0 | 4.4 | / | /
COCCNC(=O)C1CC(c2ccc([N+](=O)[O-])cc2)=NO1 (stereo not given) | 10.2 | 8.4 | 3.6 | -1.3 | -7.9
CC(=O)c1cccc(NC(=O)N2CCCC2C(=O)NC2CCCC2)c1 (stereo not given) | / | 0.9 | -5.2 | -3.5 | -7.0
COc1ccc(-c2ccc(CCC(=O)O)o2)cc1 | 18.0 | / | / | 11.4 | 57.6*
Cc1ccc(NC(=O)CSc2nccn(-c3ccc4c(c3)OCCO4)c2=O)cc1 | 6.2 | / | / | 3.5 | 11.0
O=C(CN1CCOCC1)Nc1cc(C(F)(F)F)ccc1Cl | -0.2 | 2.3 | -1.4 | -3.4 | 2.1
Cc1cccc(-c2noc(C3CCCCC3)n2)c1 | 36.7 | 6.4 | 63.3* | / | -5.4
CCOC(=O)c1cnn(-c2ccccc2)c1NC(=O)c1ccccc1C | -3.8 | 4.5 | -7.7 | 39.1* | 45.6
CSc1cccc(NC(=O)/C=C/c2ccccc2)c1 | / | -1.0 | 61.7* | 28.5 | 0.5
O=C(c1cc2cc(F)ccc2[nH]1)N1CCc2ccccc21 | 53.8 | -0.6 | 63.3* | 41.8* | 2.7
Cc1ccc(C)c(OCc2cc(C(=O)N3CCN(C(=O)c4ccco4)CC3)no2)c1 | 33.6 | -6.4 | 80.0* | 16.8 | -1.5
C[C@@H]1CCCCO[C@@H](CN(C)C(=O)Nc2ccc(C(F)(F)F)cc2)[C@H](C)CN([C@H](C)CO)C(=O)c2cc(NS(=O)(=O)c3cccs3)ccc2O1 | / | 39.6 | 5.6 | / | /
COc1cc(SC)ccc1C(=O)Nc1ccon1 | / | 1.7 | 50.7* | 20.5 | 5.3
CCCSc1ccc(C(=O)Nc2ccc(F)cc2F)cn1 | ? | -12.6 | 46.0* | 8.2 | 1.3
C[C@@H]1CN([C@@H](C)CO)C(=O)c2cc(-c3ccc(C(=O)N(C)C)cc3)cnc2O[C@H]1CN(C)C(=O)CN(C)C | / | 34.4 | 0.4 | / | /
COc1cccc(/C=N/NC(=S)NC2CC3CCC2C3)c1OC (stereo not given) | / | 28.6 | 5.1 | -1.8 | 1.2
COc1ccc(S(=O)(=O)Nc2cccc3c2O[C@H](CN(C)CC2CCCCC2)[C@H](C)CN([C@H](C)CO)C3=O)cc1 | / | ? | -3.5 | / | /
SMILES | MITF act | C2C12 statin | esBAF inh | Wnt bcat act | Rtt109 HAT inh
CCCC#Cc1ccc2c(c1)O[C@H](CN(C)Cc1cccnc1)[C@@H](C)CN([C@@H](C)CO)S2(=O)=O | / | -50.4 | 1.8 | / | /
O=C(CC(c1ccccc1)c1cc(Cl)ccc1O)N1CCCC1 (stereo not given) | -10.7 | / | / | 5.3 | 2.1
O=c1oc(-c2ccccc2)nc2sc3c(c12)CCCC3 | 58.2 | -38.9 | 56.0* | / | 0.4
C[C@@H]1CCCCO[C@@H](CN(C)S(=O)(=O)c2cn(C)cn2)[C@H](C)CN([C@H](C)CO)C(=O)c2cc(NS(=O)(=O)c3cccs3)ccc2O1 | / | -18.7 | 3.3 | / | /
CCN(CC)c1ccc(NC(=O)CCCOc2cccc(C)c2)cc1 | -8.7 | 2.3 | -7.1 | 0.6 | 17.7
CNC(=O)C[C@@H]1CC[C@H]2[C@@H](COc3ccc(NC(=O)NC(C)C)cc3C(=O)N2C)O1 | / | -3.1 | 6.0 | / | /
Cc1cccc(-c2cc3nc4c(c(N5CCC6(CC5)OCCO6)n3n2)CCCC4)c1 | 91.1* | -5.4 | 77.6* | 8.8 | /
COc1ccc(NC(=O)Nc2ccc3c(c2)C(=O)N([C@@H](C)CO)C[C@H](C)[C@H](CN(C)Cc2ccc(Cl)c(Cl)c2)OCCCC[C@@H](C)O3)cc1 | / | / | 6.4 | / | /
C[C@@H]1CN([C@H](C)CO)C(=O)Cc2cc(NS(=O)(=O)c3ccc(F)cc3)ccc2O[C@@H]1CN(C)S(=O)(=O)c1cn(C)cn1 | / | 10.5 | 4.8 | / | /
O=C1CC(c2ccccc2)=Nc2ccccc2N1Cc1ccccc1 | -1.6 | / | / | -1.7 | 5.6
Cc1cccc(-c2nsc(SCC(=O)N3CCCC3)n2)c1 | 88.8* | / | / | 29.1 | -4.0
O=[N+]([O-])c1cc(/C=N/O)ccc1Sc1ccccc1 | 24.3 | 171.1* | 4.6 | / | ?
O=C(NCC1CCCO1)C(c1cccnc1)N(C(=O)Cc1cccs1)c1ccccc1 (stereo not given) | 49.3 | -2.9 | 69.3* | 18.1 | -7.2
COCC#Cc1cnc2c(c1)C(=O)N([C@H](C)CO)C[C@@H](C)[C@@H](CN(C)Cc1ccccc1)O2 | / | 5.8 | -3.8 | / | /
COc1ccc(-n2cnc3sccc3c2=O)cc1 | 3.2 | -10.5 | -0.4 | 4.8 | 6.3
CN(C)CC(=O)N[C@@H]1CC[C@H](CCNC(=O)C2CCCC2)O[C@H]1CO | / | 5.1 | 1.1 | / | /
N#C/C(=C1/CCCCCN1)c1nc2ccccc2[nH]1 | 62.3 | 23.7 | 49.9* | / | -6.3
Cc1cc(C)nc(-n2nc(C)c(Sc3ccc(F)cc3)c2N)n1 | 56.1 | -6.7 | 137.4* | 20.8 | /
O=C(COC(=O)Cc1ccc(Cl)cc1)NCc1ccc(Cl)cc1 | / | 1.4 | -2.1 | -0.6 | /
CCSc1nnc(-c2cccnc2)n1-c1ccc(Cl)c(C)c1 | 1.5 | 111.2* | -3.8 | -2.4 | 3.7
CC(=O)c1ccc(OC(=O)Oc2ccc(C(C)=O)cc2)cc1 | 1.4 | / | / | -2.0 | 13.1
COc1ccc(NC(=O)Nc2ccc3c(c2)CC(=O)N([C@@H](C)CO)C[C@@H](C)[C@H](CN(C)C(=O)Nc2ccc4c(c2)OCO4)O3)cc1 | / | 2.6 | 1.1 | / | /
CCNC(=O)C[C@H]1CC[C@@H]2[C@H](COC[C@H](O)CN2C(=O)Nc2ccc3c(c2)OCO3)O1 | / | -7.0 | 45.0* | / | /
Cc1ccc(/C=C2\Sc3ccccc3C2=O)s1 | 6.5 | 87.3* | 26.5 | 72.4* | -12.0
C[C@@H]1CN([C@@H](C)CO)S(=O)(=O)c2ccc(C#CC3CC3)cc2O[C@@H]1CN(C)C(=O)Nc1cc(F)ccc1F | / | -10.2 | / | / | /
CC(=O)c1cccc(NC(=O)N2CCCC2C(=O)Nc2cc(C)ccc2C)c1 (stereo not given) | -9.6 | 115.4* | -1.7 | / | -0.9
COc1ccc(CCN2CCCC(CN(C)C(=O)c3ccoc3)C2)cc1 (stereo not given) | 37.4 | -3.7 | 61.9* | ? | -5.8
Cc1ccc(S(=O)(=O)Nc2ccc3c(c2)C(=O)N([C@H](C)CO)C[C@@H](C)[C@@H](CN(C)S(=O)(=O)c2ccc(C)cc2)O3)cc1 | / | -0.4 | -0.2 | / | /
CCOC(=O)Cc1c(C)nc2c(-c3cccc(Br)c3)cnn2c1C | -2.1 | / | / | -1.8 | -38.1
